Screen size: about 1,000 compounds; about 25 (2%) were called active.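 Rule for the calls: active = rising signal whose fitted curve reaches the 0.54 level within the top valid dose, showing a melting point (actives reach about 13 µM in these data); inactive = the rest, including activity in the opposite direction.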 Not all results are given here.
Assay: compound-only thermal shift signal without protein, dose response, artefact control for FGF22 binder project, biochemical, cherry-picked samples, RT-PCR instrument (AID 743019); note: value is where the raw curve crosses a fixed level and not half-maximal
Conditions: compound-only SYPRO orange thermal shift counter-screen, no protein; at 38 µM (top of the series) unless noted
For `COc1cc([N+](=O)[O-])ccc1NC(=O)CN1CCCC1`, the outcome was “inactive”.
For `C[C@H]1CN([C@@H](C)CO)C(=O)Cc2cc(NC(=O)Cc3cn(C)c4ccccc34)ccc2O[C@@H]1CN(C)Cc1ccccc1`, the outcome was “inactive [at 42 µM]”.
In the case of `Cc1ccc(S(=O)(=O)N(C)C[C@@H]2Oc3cc(C4=CCCC4)ccc3S(=O)(=O)N([C@@H](C)CO)C[C@@H]2C)cc1`, the outcome is reported as “inactive [at 42 µM]”.
With `O=C(NN1C(=O)C2C3C=CC(O3)C2C1=O)c1ccccc1` (stereo not given) the outcome was “inactive”.
With `O=C(N[C@@H]1C=C[C@H](CC(=O)N2CCCCC2)O[C@H]1CO)c1cccc(F)c1` the outcome was “inactive”.
In the case of `CCn1ccnc1CN(C)C(=O)c1ccc2nc(Cc3ccc(OC)cc3)oc2c1`, the outcome is reported as “inactive”.
For `C[C@@H]1CN([C@@H](C)CO)S(=O)(=O)c2ccc(-c3ccncc3)cc2O[C@@H]1CN(C)C(=O)Nc1ccc(F)cc1`, the outcome was “inactive”.
For `O=C(N/N=C/c1ccc([N+](=O)[O-])cc1)c1c[nH]c2ccccc12`, the outcome was “inactive”.
For `COc1ccccc1NC(=O)N1[C@H](C#N)[C@H](c2ccccc2)[C@H]1CO`, the outcome was “inactive [at 42 µM]”.
In the case of `O=C(NCCc1c[nH]c2ccccc12)C(=O)NCC1CCCO1` (stereo not given), the outcome is reported as “inactive”.
For `O=C(c1ccccc1F)N1CC(=O)N2[C@H](C1)[C@H](c1ccc(-c3ccc(F)cc3)cc1)[C@@H]2CO`, the outcome was “inactive [at 42 µM]”.
For `CS(=O)(=O)c1ccc2nc(NC(=O)c3ccc(Cl)nc3)sc2c1`, the outcome was “inactive”.
With `OC[C@H]1[C@H](c2ccc(-c3cccnc3)cc2)[C@H]2CN(Cc3ccccn3)CCCCN21` the outcome was “inactive”.
With `O=C(Nc1ccccc1F)N1[C@H](CO)[C@H]2c3ccccc3NC[C@H]21` the outcome was “inactive [at 42 µM]”.
With `NS(=O)(=O)c1cccc(NC(=O)COC(=O)c2cc([N+](=O)[O-])ccc2N2CCCC2)c1` the outcome was “inactive”.
In the case of `Cc1ccc(NC(=O)Nc2cccnc2)cc1`, the outcome is reported as “inactive”.
In the case of `O=C(N/N=C/c1ccc(Cl)c(Cl)c1)c1ccc2nc[nH]c2c1`, the outcome is reported as “inactive”.
In the case of `Cc1ccc(S(=O)(=O)Nc2nc3ccccc3s2)cc1[N+](=O)[O-]`, the outcome is reported as “inactive”.
In the case of `O=C(Nc1nnc(-c2ccccc2F)s1)c1ccccc1F`, the outcome is reported as “inactive”.
For `O=C(C[C@H]1CC[C@H]2[C@@H](COC[C@H](O)CN2S(=O)(=O)c2cccc(Cl)c2)O1)Nc1ccccc1`, the outcome was “inactive [at 42 µM]”.
With `COCCN(C(=O)C(C)C)c1nnc(-c2ccc(C(C)(C)C)cc2)s1` the outcome was “inactive”.
For `C[C@H]1CN([C@@H](C)CO)S(=O)(=O)c2ccc(C3=CCCC3)cc2O[C@H]1CN(C)C(=O)Nc1ccc2c(c1)OCO2`, the outcome was “inactive [at 42 µM]”.
With `COc1ccc(-c2cc(=O)oc3cc(OCC(=O)N[C@@H](Cc4c[nH]c5ccccc45)C(=O)O)ccc23)cc1` the outcome was “inactive”.
For `O=S(=O)(ON(c1ccccc1)S(=O)(=O)c1ccccc1)c1ccccc1`, the outcome was “inactive”.
In the case of `O=C(Cc1cccnc1)N[C@H]1CC[C@H](CCn2cc(-c3ccccc3F)nn2)O[C@H]1CO`, the outcome is reported as “inactive”.
With `CC(=O)Nc1ccc(S(=O)(=O)N(CCc2ccccc2)CC(=O)N/N=C/c2ccc(C(=O)O)cc2)cc1` the outcome was “inactive”.
In the case of `CCCOc1ccc(NC(=O)CC2C(=O)N(C)C(=S)N2Cc2ccc3c(c2)OCO3)cc1` (stereo not given), the outcome is reported as “inactive”.
With `CC(C)NC(=O)N1C[C@@H]2[C@H](c3ccccc31)[C@H](CO)N2C(=O)c1ccccn1` the outcome was “inactive [at 42 µM]”.
With `O=C(N/N=C/c1ccc(OCc2ccccc2)cc1)c1ccc(O)cc1` the outcome was “inactive”.
With `C[C@@H]1CCCCO[C@@H](CN(C)Cc2ccncc2)[C@H](C)CN([C@H](C)CO)C(=O)c2cc(NC(=O)Cc3ccccc3)ccc2O1` the outcome was “inactive”.
In the case of `Cc1cccc(S(=O)(=O)N2C[C@@H](O)COC[C@H]3O[C@H](CC(=O)Nc4ccc(-c5ccccc5)cc4)CC[C@@H]32)c1`, the outcome is reported as “inactive [at 42 µM]”.
For `CN1C(=O)c2cccc3c(N)ccc(c23)C1=O`, the outcome was “inactive”.
With `CN1C(=O)c2cc(NC(=O)c3cccc(F)c3)ccc2OC[C@@H]2O[C@H](CC(=O)N3CCc4ccccc4C3)CC[C@@H]21` the outcome was “inactive”.
In the case of `COc1ccccc1C(=O)NNC(=O)c1ccc(NC(=O)c2ccccc2)cc1`, the outcome is reported as “inactive”.
For `C[C@@H]1CN([C@H](C)CO)S(=O)(=O)c2ccc(-c3ccncc3)cc2O[C@@H]1CN(C)C(=O)Nc1ccc(C(F)(F)F)cc1`, the outcome was “inactive”.
In the case of `Cc1c(CCO)sc[n+]1CC(=O)OC12CC3CC(CC(C3)C1)C2`, the outcome is reported as “inactive”.
For `COc1ccc(-c2ccc([C@H]3[C@H]4CN(C(=O)c5ccc6c(c5)OCO6)CCCCN4[C@H]3CO)cc2)cc1`, the outcome was “inactive [at 42 µM]”.
With `CC(=O)N1c2ccc(S(=O)(=O)N3CCC(C(=O)NCc4ccc(F)cc4)CC3)cc2CC1C` (stereo not given) the outcome was “inactive”.
For `CC(C)NC(=O)N(C)C[C@@H]1Oc2c(NC(=O)c3nc4ccccc4s3)cccc2C(=O)N([C@H](C)CO)C[C@H]1C`, the outcome was “inactive [at 42 µM]”.
With `CCCCN1CC(N2CCN(Cc3cccc(C)c3)CC2)CS1(=O)=O` (stereo not given) the outcome was “inactive”.
In the case of `Cc1ccc(NC(=O)O/N=C/c2cccc([N+](=O)[O-])c2)cc1`, the outcome is reported as “inactive”.
In the case of `CC(=O)NC[C@@H]1[C@@H](c2ccccc2)[C@@H](CO)N1C(=O)Cc1cccnc1`, the outcome is reported as “inactive [at 42 µM]”.
In the case of `O=C(COc1ccc([N+](=O)[O-])cc1)Nc1cccc(C(=O)Nc2ccccc2C(=O)O)c1`, the outcome is reported as “inactive”.
For `CC(C)(C)N1C(=O)c2c(C(=O)OCc3ccccc3)[nH]c(-c3ccccc3)c2C1=O`, the outcome was “inactive”.
In the case of `COc1cc(NC(=O)c2ccc3c(c2)OCO3)ccc1NC(=O)c1cccs1`, the outcome is reported as “inactive”.
With `O=C(C[C@H]1C[C@@H]2c3cc(NC(=O)Nc4ccc(C(F)(F)F)cc4)ccc3O[C@@H]2[C@@H](CO)O1)NCC1CC1` the outcome was “inactive [at 10 µM]”.
For `CNC[C@@H]1Oc2ccc(NC(=O)C3CCCCC3)cc2C(=O)N([C@@H](C)CO)C[C@H]1C`, the outcome was “inactive”.
With `COCC(=O)Nc1ccc2c(c1)OC[C@H](C)N(C)C[C@@H](C)[C@@H](OC)CN(C)C2=O` the outcome was “inactive [at 42 µM]”.
With `O=C(N/N=C/c1c[nH]c2ccccc12)c1cc2ccccc2o1` the outcome was “inactive”.
In the case of `Cc1ccc(S(=O)(=O)NCCC(=O)Nc2ccc(C)c(Cl)c2)cc1C`, the outcome is reported as “inactive”.
